The % Inhibition is the change of the read-out against control, counted positive when it falls.

73 compounds from article PMC4552634, “A New Set of Chemical Starting Points with Plasmodium falciparum Transmission-Blocking Potential for Antimalarial Drug Discovery” (PLoS ONE, 2015) can be followed below.

Among all 13,000 compounds or so, about 3,200 (25%) showed an effect of 50% or more. The list shows a part of the results.

For this experiment, the system named is P. falciparum stage V gametocytes. Further details: BacTiter-Glo ATP luminescence viability of purified stage V gametocytes in 384-well plates, per cent inhibition versus DMSO. The following applies: 48 h, 5 µM; inhibitor.
As for `FC(F)(F)c1ccc(-c2ccc(CNC3CCN(CCN4CCOCC4)CC3)cc2)cc1` [TCMDC-136025], the “% Inhibition” value is on record as 39%.
In the case of `O=C(COc1cccc([N+](=O)[O-])c1)Nc1ccc(-c2nc3ccccc3[nH]2)cc1` [TCMDC-123683] it was 43.84%; in that of `O=C(NCC1CC1)C1CCN(C(c2ccccc2)c2ccc(Cl)c(Cl)c2)CC1` (stereo not drawn) [TCMDC-135515], 70.5%; in that of `CS(=O)(=O)c1ccc(-c2cncc(Nc3cccc([N+](=O)[O-])c3)c2)cc1` [TCMDC-136669], 44.65%.
The figure for `CN1CCCC(OC(=O)c2ccccc2)C1` (stereo not shown) [TCMDC-125511] is 3.276%; for `NC1CCN(Cc2ccc(-c3ccc(-c4nc5ccc(F)cc5[nH]4)s3)cc2)C1` (stereo not drawn) [TCMDC-133854] it is 66.76%.
The figure for `CC(C)NC(C)(C)CN(Cc1ccc(-c2ccc(C(F)(F)F)cc2)cc1)C(=O)Cn1c(CCc2cccc(F)c2F)nc(=O)c2ccccc21` [TCMDC-141084] is 71.8%.
Regarding `COc1ccc2nc3cc(Cl)ccc3c(NCCc3ccccc3)c2c1.Cl` [TCMDC-137665], the “% Inhibition” value is recorded as -3.627%.
In the case of `CN1CCC(C(=O)Nc2ccc(-c3cccc(-c4nc5ccc(C(F)(F)F)cc5[nH]4)c3)cc2)CC1` [TCMDC-132188] it was -24.87%.
`CC1(C)N=C(N)N=C(N)N1OCc1cccc2c1ccc1ccccc12` [TCMDC-131327]: the “% Inhibition” value was 39.55%.
In the case of `CCN1CCN(c2cc(C)c3cc(NC(=O)C=Cc4cccc(OC)c4OC)ccc3n2)CC1` [TCMDC-123803] it was -23.17%; in that of `O=S(=O)(NC1=NCCC1)c1cccc(Nc2nc(C(F)(F)F)nc3ccccc23)c1` [TCMDC-124821], -4.384%; in that of `Cc1cc2nc(-c3ccc(/C=C/C(=O)NC4CCCCC4)cc3)[nH]c2cc1C` [TCMDC-140435], -5.542%.
Regarding `Clc1ccc(-c2cc(-c3csc(NCCN4CCOCC4)n3)on2)c(Cl)c1` [TCMDC-140322], the “% Inhibition” value is 15.06%.
In the case of `O=C(/C=C/c1ccc(Cl)c(Cl)c1)NCCCCCN1CCN(C(=O)Nc2cccc(F)c2)CC1` [TCMDC-135731] it was 4.224%; in that of `O=C(/C=C/c1ccc(Cl)c(Cl)c1)NCCCCCN1CCC(c2c[nH]c3cc(O)ccc23)CC1` [TCMDC-139282], 10.47%.
With `CCCN(CCCCCCNCCc1ccc(Cl)cc1)CCc1ccc(O)c(O)c1` [TCMDC-131274], the “% Inhibition” value was 104.4%.
In the case of `Cc1ccc2c(Cl)c(C(=O)N3CC(C)OC(C)C3)sc2c1` (stereo not drawn) [TCMDC-125624], the “% Inhibition” value was found to be 35.35%.
The figure for `CN(Cc1ccc(C#N)cc1)C1CCN(c2cc(NC(=O)c3ccc(F)cc3)ccn2)CC1` [TCMDC-134978] is 9.957%; for `CN1CCN(Cc2ccc(-c3cc4nccc(Nc5ccc(Oc6ccccc6)cc5)c4cc3Cl)o2)CC1` [TCMDC-138463] it is 37.01%.
The figure for `Nc1cccc(-c2ccc3ccnc(N)c3c2)c1` [TCMDC-136762] is 21.07%; for `CC(C)CC(=O)N1CCNC[C@@H]1C(=O)NCc1ccc(Cl)c(Cl)c1` [TCMDC-141242] it is 45.03%.
Take `CCOC(=O)N1CCN(CCCNc2c3ccccc3nc3ccccc23)CC1.Cl` [TCMDC-137544]: the “% Inhibition” value is 15.5%.
The figure for `O=C(Nc1cccc(CN2CCCN(Cc3ccc(O)cc3)CC2)c1)c1cc2ccccc2o1` [TCMDC-141859] is 49.98%; for `CCc1c(CCNCCCCCCNC(C)Cc2ccc3c(c2CC)OCO3)ccc(OC)c1OC` (stereo not drawn) [TCMDC-132052] it is 111%.
In the case of `CCNc1cc(C)nc(Nc2ccc(NC(=O)c3cccs3)cc2)n1` [TCMDC-124981] it was -23.08%; in that of `COc1cc(Nc2nccc(N3CCC(NC(=O)Nc4ccc5c(c4)OCO5)C3)n2)cc(OC)c1OC` (stereo not shown) [TCMDC-133629], -90.76%.
The figure for `CC(C)c1ccc(NC(=O)N2CCc3ccc(OCCN(C(C)C)C(C)C)cc32)c(Br)c1` [TCMDC-140252] is 63.96%; for `Fc1ccc2nc(-c3ccc(-c4cccc(CN5CCC(CCN6CCCCC6)CC5)c4)cc3)[nH]c2c1` [TCMDC-133933] it is 114%; for `COc1ccc(CN2CCCN(Cc3cccc(C(=O)Nc4ccc(C)c(F)c4)c3)CC2)cc1` [TCMDC-135960] it is -17.45%.
As to `O=C(Nc1cccc(-c2ccc(-c3nc4ccc(F)cc4[nH]3)cc2)c1)c1ccoc1` [TCMDC-136843], the “% Inhibition” value is given as -15.37%.
The figure for `Cc1ccccc1CNc1noc(-c2c(F)cccc2Cl)n1` [TCMDC-133373] is 21.36%; for `COc1ccc(NC(=O)[C@H](Cc2ccccc2)Nc2nc(NCCN3CCCC3)ncc2C)cc1` [TCMDC-134860] it is 27.32%; for `O=C(Nc1ccc(OC2CCN(Cc3ccccc3)CC2)c(Cl)c1)c1ccsc1` [TCMDC-133989] it is 12.12%.
In the case of `COCCNCc1ccc(-c2cccc(CNc3ccc(OC)cc3)c2)cc1` [TCMDC-140484] it was -1.116%; in that of `Cn1cnc2c(SCc3ccccc3OCc3ccccc3)ncnc21` [TCMDC-136495], -28.48%; in that of `Cc1ccccc1C(=O)NC(NC(=S)Nc1ccc([N+](=O)[O-])cc1)C(Cl)(Cl)Cl` (stereo not shown) [TCMDC-124151], -7.269%.
`O=C(/C=C/c1ccc(Cl)c(Cl)c1)NCCCCCN1CCCN(C(=O)Nc2cc(Cl)nc(Cl)c2)CC1` [TCMDC-135888]: the “% Inhibition” value is -3.146%.
In the case of `Cc1cccc(Nc2nccc(Nc3cccc(C(=O)NCCN4CCOCC4)c3)n2)c1` [TCMDC-124774] it was -4.453%.
With `CCCC(CNCc1cccc(OC(F)(F)C(F)F)c1)CNc1cc(=O)c2ccccc2[nH]1` (stereo not shown) [TCMDC-139430], the “% Inhibition” value was -8.212%.
The figure for `Clc1ccccc1CN1CCC(NCc2cccc(-n3ccnc3)c2)CC1` [TCMDC-141672] is 86.45%; for `COc1ccc(-c2cccc(NC(=O)c3cccc(Cl)c3)c2)cc1CN(C)CCN(C)C` [TCMDC-132616] it is 105.4%.
In the case of `CC(C)(C)c1ccc(CN2CCC(NC(=O)c3ccc(-c4ccccc4F)s3)CC2)cc1` [TCMDC-134349] it was 3.235%.
Regarding `Cc1[nH]c(C)c(-c2ccc(S(=O)(=O)c3ccc(Cl)cc3)cc2)c(=O)c1Cl` [TCMDC-137412], the “% Inhibition” value worked out at 67.97%.
The figure for `COC(=O)c1ccc(CC(C)NCC(O)c2cccc(OC(F)(F)F)c2)cc1` (stereo not shown) [TCMDC-131487] is 26.86%; for `CC(C)C[C@H]1c2[nH]c3ccc(Cl)cc3c2CCN1C(=O)CCc1ccccc1` [TCMDC-135179] it is 1.219%; for `CCCCN=C(N)c1ccc(OCCCCCOc2ccc(C(N)=NCCCC)cc2)cc1` [TCMDC-137617] it is 33.37%.
In the case of `CCN(CC)CCN(CCCc1ccc(-c2ccc(C(F)(F)F)cc2)cc1)C(=O)Cn1c(CCc2cccc(F)c2F)nc(=O)c2ccccc21` [TCMDC-141253] it was 67.3%; in that of `OC(Cn1ccnc1)(c1ccc(Cl)cc1Cl)C1CCCCC1` (stereo not drawn) [TCMDC-132084], -1.887%; in that of `Cc1cccc2nc(-c3cccc(-c4cccc(CN5CCN(c6ccc(C#N)cn6)CC5)c4)c3)[nH]c12.O=C(O)C(F)(F)F` [TCMDC-133118], 18.89%.
`O=C(/C=C/c1ccc(Cl)c(Cl)c1)NCCCCCN1CCC(NC(=S)Nc2ccc(Cl)cc2)CC1` [TCMDC-135898]: the “% Inhibition” value is 6.847%.
The figure for `CC(C)CNCc1cccc(-c2cccc(CN(CCCN3CCN(C)CC3)C(=O)NC3CCCCC3)c2)c1` [TCMDC-140633] is 106.9%; for `CCC[C@@H]([C@@H](CC1CCCCC1)C(=O)N[C@H](C(=O)Nc1nccs1)C(C)(C)SC)N(O)C=O` [TCMDC-138113] it is -0.06569%; for `COc1ccccc1Cc1nc2ccccc2nc1SCC(=O)Nc1cccc(C(F)(F)F)c1` [TCMDC-123879] it is 0.3581%.
In the case of `O=C(Nc1cccc(-c2csc(-c3nc4ccccc4[nH]3)c2)c1)c1ccncc1` [TCMDC-132402] it was 13.78%; in that of `CN(CCCCCN1CCC(NC(=O)Nc2ccc(C(F)(F)F)cc2)C1)C(=O)/C=C/c1ccc(Cl)c(Cl)c1` (stereo not shown) [TCMDC-139531], 79.06%; in that of `NC1CCN(CCc2ccc(NS(=O)(=O)c3cccc4ccccc34)cc2)CC1` [TCMDC-134084], 55.68%.
The figure for `N#Cc1ccc2c(c1)CCN(CCC1CCC(Nc3ncnc4ccccc34)CC1)C2` (stereo not drawn) [TCMDC-139358] is -22.56%.
As to `CCCC(C)Nc1nc(C)cc(N[C@@H](CC(C)C)C(=O)NCCc2ccccc2)n1` (stereo partly shown) [TCMDC-134769], the “% Inhibition” value was -46.8%.
The figure for `O=C(COc1ccc(Cl)c(Cl)c1)NCCCCCN1CCCN(C(=O)Nc2ccc(Cl)c(Cl)c2)CC1` [TCMDC-136292] is 72.04%; for `O=c1cc(NCCCNCc2cn(S(=O)(=O)c3ccccc3)c3ccccc23)[nH]c2ccccc12` [TCMDC-140361] it is 89.9%.
In the case of `CC1(C)N=C(N)NC(NOCc2ccc(Cl)c(Cl)c2)=N1` [TCMDC-131606] it was -8.519%; in that of `O=c1cc(NCCCNC2CCc3c(Cl)cc(Cl)cc32)[nH]c2ccccc12` (stereo not shown) [TCMDC-139485], 17.36%; in that of `CCOC(=O)c1ccc(Nc2cc(Nc3ccc(C(=O)OCC)cc3)nc(C)n2)cc1` [TCMDC-125781], 36.3%.
Consider `CS(=O)(=O)NCCCNCc1ccc(-c2cccc(-c3nc4ccc(F)cc4[nH]3)c2)cc1` [TCMDC-133077], for which the “% Inhibition” value is reported as 6.508%.
As for `C=CCc1cc(Br)ccc1OCCCOc1c(N)nc(N)nc1N` [TCMDC-131367], the “% Inhibition” value was 16.05%.
The figure for `NCC1CCCN1Cc1ccc(-c2ccc(-c3nc4cc(C(F)(F)F)ccc4[nH]3)s2)cc1.O=C(O)C(F)(F)F` (stereo not shown) [TCMDC-133000] is 16.97%; for `Cc1cnc2ccc(NS(=O)(=O)c3sc4ccc(Cl)cc4c3C)cc2c1N1CCNCC1` [TCMDC-139547] it is 29.85%; for `Cc1noc(C)c1-c1ccc2c(Nc3ccccc3C(C)(C)C)c(C(=O)NCc3ccc4c(c3)OCO4)cnc2c1.Cl` [TCMDC-136353] it is 56.26%.
The figure for `CCN1CCN(c2cc(C)c3cc(NC(=O)c4ccc(OC)c(OC)c4)ccc3n2)CC1` [TCMDC-123598] is 74.46%.
In the case of `Cc1cc(Nc2ccc(C)c(Cl)c2)n2ncnc2n1` [TCMDC-123501] it was -28.24%; in that of `CN(C)Cc1ccc(-c2cccc(Nc3nccc(NCC(O)c4ccccc4)n3)c2)cc1` (stereo not drawn) [TCMDC-136467], 95.23%; in that of `O=C(NCc1ccccc1)c1nn(CCCN2CCC(N3CCCC3)CC2)cc1-c1ccc(Cl)c(Cl)c1` [TCMDC-141728], 73.12%.
